Assay outcomes (PubChem BioAssay)
A selection: hits, their analogues and other compounds. The true share with any hit is near 4.3%.
Peg3 prom inh: Peg3 promoter-driven luciferase inhibitors, primary screen, cell-based, HeLa, luciferase luminescence; HeLa PEG-Prom luciferase reporter, overnight; inhibition, % at 20 µM; 360,000 compounds, 1.7% hits; AID 588405, 2011;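 active = inhibition of at least 50% at 20 µM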
TRPM1 prom inh: inhibitors of MITF-dependent TRPM1 promoter reporter, primary screen, cell-based, SK-MEL-5, single point, luciferase; SK-MEL-5 TRPM1 promoter luciferase, 24 h; inhibition, % at 12.5 µM; 330,000 compounds, 0.83% hits;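 active = mean inhibition across replicates of 60% or more, whatever share of single replicates reaches that level; inconclusive = some that reach 60%, reason not given; inactive = mean inhibition across replicates below 60%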
CF NFkB block: inhibitors of PAF-induced NF-kB signaling, primary screen, cell-based, GFP fluorescence, uHTS; KKLEB NF-kB-GFP reporter, GFP fluorescence overnight; inhibition, % at 5 µM; 360,000 compounds, 0.86% hits; AID 588850, 2011;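 active = at least 50% inhibition at 5 µM, scaled per plate between neutral and stimulator controls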;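 note: PAF is a Pseudomonas aeruginosa culture filtrate used as stimulus; plate controls were PAF-stimulated DMSO wells for no effect and unstimulated DMSO wells for full effect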
HIF-2a inh: HIF-2a reporter inhibitors, primary screen, luminescence, 786-0 RCC cells. 360,000 compounds, 0.72% hits. AID 624352, 2012. 786-0 RCC cells HIF-2a reporter, luciferase luminescence, overnight. inhibition, % at 18.8 µM;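 active = inhibition of the luminescence signal of 40% or more relative to plate controls, in a single-dose primary screen at 18.75 µM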
KKLEB cytotox: cytotoxicity in KKLEB CF airway cells, primary screen, cytotoxicity control for CF NF-kB inhibitor project, cell-based, uHTS, fluorescence assay plates. 360,000 compounds, 0.36% hits. activity change (cytotoxicity), % at 5 µM. KKLEB CF airway cells viability, ATPlite luminescence, overnight; stronger effect = lower value; cells stimulated with P. aeruginosa culture filtrate;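 active = corrected activity change at or below -50% at 5 µM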
CHOP inhibitor: inhibitors of CHOP promoter induction, primary screen, cell-based, unfolded protein response, luciferase reporter. CHO-K1 CHOP-promoter luciferase, tunicamycin-induced, 15-18 h. inhibition, % at 10 µM. 220,000 compounds, 3.8% hits. AID 2732, 2010;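 active = compounds that reduced the stress-induced luciferase reporter signal by more than about 70% of percent inhibition, limit read from the data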;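 note: 0% = tunicamycin plus vehicle and 100% = wells without tunicamycin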
Active calls of the source: *; i = inactive; ? = inconclusive; . = no result given.

SMILES	Peg3 prom inh	TRPM1 prom inh	CF NFkB block	HIF-2a inh	KKLEB cytotox	CHOP inhibitor
Cc1nn(C(=O)c2cccs2)c(N)c1-c1ccccc1	i	-96.3	-5.6	-334.2	-10.5	94.6*
N#Cc1c(N)n(CCc2ccc(F)cc2)c2nc3ccccc3nc12	-8.8	-3.1	34.7	-23.9	-7.4	71.5*
COc1ccc(N(C)S(=O)(=O)c2ccc(Cl)c(C(=O)NCC(C)(C)N3CCOCC3)c2)cc1	-3.2	9.5	-16.7	-0.5	5.2	.
CCC1=Nc2cc(C(=O)NCCN3CCOCC3)ccc2Sc2ccc(C)cc21	7.0	-4.2	-31.1	9.7	6.0	.
C#CCOCCOCCOCCNc1nc(N2CCN(C(=O)[C@H](CO)n3cc([C@@H](N)C(C)C)nn3)CC2)nc(N2CCN(C(=O)[C@H](CO)n3cc([C@@H](N)C(C)C)nn3)CC2)n1	-7.2	0.8	-8.8	12.8	-14.7	.
O=C(O)CCC(C(=O)O)N1C(=O)c2ccccc2C1=O (stereo unspecified)	.	.	.	.	.	-4.0
O=C(c1cnc(N2CCN(c3ncccn3)CC2)c2ccccc12)N1CCN(c2ccccn2)CC1	27.9	9.5	8.0	22.1	-2.9	3.1
Cc1cc2nc3ccc(=[N+](C)C)cc-3sc2cc1N	-34.4	95.5*	52.2*	-142.4	28.0	35.6
O=c1[nH]c2ccc(Cl)cc2c(-c2ccccc2)c1N1CCOCC1	32.8	-2.0	24.0	-7.2	-16.7	56.6
CCOC(=O)c1c(-c2ccccc2)c(C(C)=O)c(=O)n(C)c1C	-0.4	5.6	-0.9	2.6	3.1	22.8
Cc1nc(CCNC(=O)CC2C(=O)NCCN2CC(C)C)nc2c1CCC2 (stereo unspecified)	-31.2	7.8	10.4	8.7	-7.4	.
COc1cc(OC)nc(Nc2nc(C(N)CCc3ccccc3)cs2)n1 (stereo unspecified)	15.7	.	11.1	16.4	-17.2	.
COc1cccc(CNc2nc(NCc3ccccc3)nc3ccsc23)c1	64.0*	.	20.1	5.8	-8.6	.
CC1CCN(CCCNC(=O)c2cc3c(Cl)nc4ccccc4c3s2)CC1	53.2*	37.1	-39.0	25.2	-18.4	43.5
CC(C)Sc1nc2c(cnn2-c2ccccc2)c(=O)[nH]1	15.6	-2.4	12.7	7.0	-6.2	71.7*
O=S(=O)(c1ccc(Cl)c(Cl)c1)c1snnc1-c1ccccc1	72.8*	88.0*	56.3*	77.0*	-44.9	54.1
O=C(NC1CCCCC1)N(Cc1nc2ccccc2c(=O)[nH]1)C1CCCCC1	-10.2	-9.5	8.7	-75.2	-2.9	-15.5
CN(C(=O)Nc1ccccc1)C1CCS(=O)(=O)C1 (stereo unspecified)	1.9	1.0	-10.7	8.5	4.7	3.4
COc1ccc2nc(C)cc(SCC(=O)N/N=C/c3cccc4ccccc34)c2c1	60.1*	?	45.4	-6.7	-41.7	39.5
CSCC[C@H]1COC[C@@H](Cc2ccccc2)N1c1ccccc1	13.3	.	10.9	2.5	0.1	.
O=C(O)CCn1cc(C2CC(c3ccccc3)=NN2c2ccccc2)c(-c2ccccc2)n1 (stereo unspecified)	-6.3	-6.7	0.6	-8.0	-4.2	80.5*
COc1ccc(-[n+]2c(C)cc(/C=C3\Sc4ccccc4N3C)cc2C)cc1	114.7*	101.2*	-81.6	53.1*	-31.2	92.0*
C/C(=N\NC(=O)c1cc(-c2cccc([N+](=O)[O-])c2)n[nH]1)c1ccc(F)cc1	-2.4	1.8	19.5	3.7	-19.7	21.8
Cc1ccc(S(=O)(=O)c2nc(Nc3ccccc3)sc2Cl)cc1	20.4	4.4	13.3	18.7	-8.6	73.1*
Cc1cc(N2CCCC2=O)cc(C)c1S(=O)(=O)NCCOc1ccc(C(C)(C)C)cc1	18.1	-8.4	9.8	28.1	-0.8	78.0*
SMILES	Peg3 prom inh	TRPM1 prom inh	CF NFkB block	HIF-2a inh	KKLEB cytotox	CHOP inhibitor
O=C(Cc1ccc(F)cc1)N[C@@H]1c2ccccc2CC[C@H]1OCc1ccccc1	8.7	-4.6	-8.7	10.2	13.8	.
Cc1cc(C)cc(S(=O)(=O)c2cn(C)c3cc(N4CCN(C)CC4)c(F)cc3c2=O)c1	99.6*	51.4	6.2	0.6	-7.0	.
O=[N+]([O-])c1cccc(N/N=C/c2cc([N+](=O)[O-])ccc2O)c1	-193.4	-17.3	-2.9	-197.9	-0.4	94.9*
OCCCCNCc1ccc(OCc2ccc(Cl)cc2Cl)cc1	99.7*	-4.8	23.0	-22.8	-15.1	14.3
O=C1/C(=C/c2cccc(F)c2)Oc2cc(O)ccc21	-117.1	-3.4	-6.2	-115.4	7.0	.
c1ccc(CNc2nc(NCCc3ccncc3)c3sccc3n2)cc1	53.8*	.	6.0	1.7	-6.2	.
COc1ccccc1-c1nc2s/c(=C\c3cccs3)c(=O)n2n1	-1.9	4.4	6.2	3.4	-1.5	83.4*
CC1(C)CC(C(CC(=O)O)c2ccccc2)CCO1 (stereo unspecified)	12.7	4.3	16.4	9.3	-12.7	19.4
CCCN(c1ccc(C(C)C)cc1)S(=O)(=O)c1c(C)noc1C	34.2	-0.2	-6.2	18.5	3.5	75.7*
O=c1c2ccccc2sn1-c1ccc(Cl)cc1	-128.2	.	63.8*	-240.3	-9.7	.
COc1ccc(-c2csc3nc(C)n(-n4cccc4)c(=O)c23)cc1	6.1	-15.2	-24.6	22.1	-5.6	.
C=CCOC(=O)C1=C(C)NC(C)=C(C(=O)OCC=C)C1c1cn(-c2ccccc2)nc1-c1ccco1	-1.9	1.4	-2.2	7.8	-9.3	40.7
Cc1cc(C)c2c(c1)/C(=c1/sc3n(c1=O)CN(c1ccccc1)CN=3)C(=O)N2	25.6	6.9	-27.7	10.8	-5.1	81.1*
Cc1ccc(N(Cc2ccccc2)C(=O)c2cc(S(=O)(=O)N3CCOCC3)ccc2F)cc1	-17.0	-39.9	0.7	-35.8	-5.6	.
CCOC(=O)c1nc(NNC(=O)c2ccc([N+](=O)[O-])cc2)sc1C	68.3*	27.0	-10.1	-20.0	8.6	.
C/C(=N\NC(=O)c1cc(-c2cccs2)nc2ccccc12)c1ccccn1	45.5	88.2*	-39.0	-5.5	-4.4	50.2
COc1ccc(CNC(=O)COC(=O)C2CCC(C(C)(C)C)CC2)cc1 (stereo unspecified)	1.6	11.9	0.5	11.3	3.7	89.8*
O=C1Nc2cc(C(=O)NCCCN3CCCC3)ccc2S/C1=C/c1ccccc1F	13.1	35.8	-4.3	-12.6	4.7	.
